Screen size: about 16,000 compounds; about 5,700 (36%) were called active. Not shown: some 24% with an inconclusive outcome. The call rests on the fitted dose curve; in most records, active means well fitted curve in the direction sought with a large enough effect; inconclusive means small, poorly fitted or top-dose-only effect, or effect the other way; inactive means no such curve, though single readings can be large or run the other way. The list shows a part of the results.
On the % scale 0 is the no-effect control and ±100 the full control effect.

For the experiment, the target named is Cytochrome P450 1A2 (Homo sapiens) (UniProt P05177). The experiment in a line: Cytochrome panel assay with activity outcomes. Particulars: recombinant CYP, pro-luciferin dealkylation, luminescence, p450-cyp1a2; series mostly up to 57.1 µM.
Chain of Cytochrome P450 1A2 (Homo sapiens) (P05177 whole entry, looked up): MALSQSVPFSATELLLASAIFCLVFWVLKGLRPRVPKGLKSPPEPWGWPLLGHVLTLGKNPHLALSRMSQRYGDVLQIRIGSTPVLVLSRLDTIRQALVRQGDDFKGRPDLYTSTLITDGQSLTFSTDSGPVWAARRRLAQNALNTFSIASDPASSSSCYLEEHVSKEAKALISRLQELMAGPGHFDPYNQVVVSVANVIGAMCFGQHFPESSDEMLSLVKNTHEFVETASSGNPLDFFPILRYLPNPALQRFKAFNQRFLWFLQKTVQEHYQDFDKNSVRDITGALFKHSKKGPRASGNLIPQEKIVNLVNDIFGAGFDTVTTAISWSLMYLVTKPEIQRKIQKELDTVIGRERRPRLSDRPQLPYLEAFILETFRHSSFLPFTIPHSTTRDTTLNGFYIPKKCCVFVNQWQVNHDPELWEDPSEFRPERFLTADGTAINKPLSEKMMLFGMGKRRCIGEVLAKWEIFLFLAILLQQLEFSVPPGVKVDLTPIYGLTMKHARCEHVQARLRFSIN
As a reminder, the AC50 is the midpoint of the concentration-response curve, whichever way the signal moves. As to `Cc1ccc(-c2nn3c(C)nnc3c3ccccc23)cc1S(=O)(=O)NCCN1CCOCC1`, the AC50 entry is “inactive”.

For `CN1CCCC2(CCN(C(=O)c3cnccn3)CC2)C1`, the AC50 entry is “inactive”.

For the compound `COc1ccccc1CCn1c(=O)c(-c2cccc(Cl)c2)nc2cncnc21`, the AC50 is 316 nM (active).

On to `Cc1ccccc1-c1nc(-n2ccnc2)c2ccccc2n1`, for which the AC50 is 316 nM (active).

As to `COC(=O)c1cc(C(=O)c2ccc(Cl)cc2Cl)cn1C`, the AC50 was 2510 nM (active).

As for `Cc1cnc(CNc2nc(-c3ccccc3C)nc3ccccc23)cn1`, the AC50 is 3160 nM (active).

On to `C/C(=N\Nc1nnc(-c2ccccc2)c(-c2ccccc2)n1)c1cccc([N+](=O)[O-])c1`, for which the AC50 was 3550 nM (active).

`C=CCNC(=S)N/N=C/c1ccc(OCc2ccccc2)cc1`: the AC50 was 14100 nM (active).

Regarding `O=C(Nc1ccc2c(c1)Cc1ccccc1-2)[C@@H]1[C@H](C(=O)O)[C@]2(Cl)C(Cl)=C(Cl)[C@@]1(Cl)C2(Cl)Cl`, the AC50 was 3160 nM (active).

For the compound `CCc1sc(-c2c(C#N)c(N)nc3c2CCCCCC3)cc1[N+](=O)[O-]`, the AC50 was 2000 nM (active).

Regarding `C[C@@H]1/C=C\CC(=O)OC[C@H](C)C(=O)N[C@@H](Cc2ccccc2)C(=O)OC1`, the activity, negative = inhibition is -0.511% [at 11.4 µM] (inactive).

With `O=C(c1ccco1)N1CCC2(CC1)CN(c1ccccn1)C2`, the AC50 result was “inactive”.

Consider `C[C@H](N)C1CCC(C(=O)Nc2ccncc2)CC1` (stereo partly drawn), for which the AC50 result was “inactive”.

As to `CC(C)C12CC[C@@]3(CC[C@H]4[C@@](C)(CCC[C@]4(C)C(=O)O)[C@@H]3C1)[C@@H](CN)C2`, the activity, negative = inhibition is -4.02% [at 11.4 µM] (inactive).

For the compound `COc1cccc(-c2ccc3ncnc(NC4CCNCC4)c3c2)c1`, the AC50 is 20000 nM (active).

For the compound `Cc1ccc(CNC(=O)C2CCC(=O)N2C2CCCCC2)cc1` (stereo not drawn), the AC50 result was “inactive”.

`NC(=O)CNC(=O)[C@@H]1CC2(CC(c3cccc([N+](=O)[O-])c3)=NO2)CN1C(=O)c1ccccc1` (stereo partly drawn): the AC50 entry is “inactive”.

In the case of `C[C@@H]1CC[C@H]2C(=O)NC[C@@H](O)CN2[C@@H]1c1ccc(Br)cc1`, the activity, negative = inhibition is -9.06% [at 11.4 µM] (inactive).

Consider `Oc1c(Br)cc(CN(Cc2cc(Br)c(O)c(Br)c2)C2CCCCC2)cc1Br`, for which the activity, negative = inhibition is -5.68% [at 2.29 µM] (inactive).

Regarding `CSc1ccc(NC(=O)NCCCN2CCN(c3ccccc3F)CC2)cc1`, the AC50 was 2510 nM (active).

Regarding `C#C[C@@]1(OC(C)=O)CC[C@@H]2[C@@H]3CCC4=C[C@@H](OC(C)=O)CC[C@H]4[C@H]3CC[C@]21C`, the activity, negative = inhibition was -7.62% [at 25.6 µM] (inactive).

Regarding `CCCS(=O)(=O)N1CCCC(C(=O)N2CCN(C(=O)OCC)CC2)C1` (stereo not drawn), the AC50 was 10000 nM (active).

Regarding `COC(=O)[C@@H]1[C@@H](O)[C@]2(O)c3ccccc3O[C@]2(c2ccccc2)[C@H]1c1ccccc1`, the activity, negative = inhibition was -6.42% [at 11.4 µM] (inactive).

Regarding `CC(=O)NS(=O)(=O)c1ccc(NC(=S)NC(=O)C(C)(C)C)cc1`, the AC50 entry is “inactive”.

Consider `CN(CC(=O)N1CCN(c2ccccc2)CC1)S(=O)(=O)c1cnc[nH]1`, for which the AC50 result was “inactive”.

Consider `COc1cccc(NC(=S)NN2CCN(C)CC2)c1`, for which the AC50 entry was “inactive”.

Turning to `O=C(O)[C@@H]1[C@@H](C(=O)NCc2ccncc2)[C@@H]2C=C[C@@H]1O2`, the AC50 is 5010 nM (active).

As for `S=c1c2[nH]cnc2ncn1CCSc1ncnc2nc[nH]c12`, the activity, negative = inhibition was -16.9% [at 11.4 µM] (inactive).

On to `CCC(CC)c1nnc(NC(=O)c2cccc(S(=O)(=O)N3CCc4ccccc43)c2)s1`, for which the AC50 entry was “inactive”.

`NC(=O)c1ccc(N2CCCCC2)c(N2C(=O)C3CC=CCC3C2=O)c1` (stereo not drawn): the AC50 entry was “inactive”.

`OC[C@@H]1NC[C@@H](O)[C@H]1O`: the AC50 entry is “inactive”.

For `COCCNc1ncnc2ccc(-c3ccccc3C(F)(F)F)cc12`, the AC50 was 1580 nM (active).

For the compound `C=CCn1c(SCC)nc2sc3c(c2c1=O)CCc1ccccc1-3`, the AC50 is 1780 nM (active).

Take `COC(=O)COc1ccc(/C=C2/SC(=O)N(CC(=O)N3CCCC3)C2=O)cc1Br`: the AC50 result was “inactive”.

Turning to `CC(C)NC(=O)N1CCC2(CC1)CCN(C(=O)c1cc(C(F)(F)F)cc(C(F)(F)F)c1)CC2`, the AC50 entry is “inactive”.

As to `CCOC(=O)c1cc2c(C(F)(F)F)cc(-c3ccccc3)nc2o1`, the AC50 is 3550 nM (active).

In the case of `COC(=O)[C@@]1(Cc2ccc(OC)cc2)[C@@H]2C(=CC(=O)[C@H]2CC(=O)C(=O)N(C)C)CN1C(=O)c1ccccc1`, the AC50 result is “inactive”.

For the compound `CS(=O)(=O)Nc1cccc(-c2ccc3ncnc(N4CCOCC4)c3c2)c1`, the AC50 is 12600 nM (active).

Regarding `COc1ccc(NC(=O)C23CC4CC(C2)CC(n2cnc(Br)n2)(C4)C3)c(C)c1`, the AC50 result is “inactive”.

Take `c1ccc(Nc2ncncc2-c2ccc3c(c2)OCO3)cc1`: the AC50 was 316 nM (active).

`CCOCC(=O)Nc1cc(C(=O)Nc2cccc(C)c2C)ccc1Cl`: the AC50 was 5010 nM (active).

Regarding `CCOC(=O)Cc1cc(=O)n2[nH]c(C)c(C#N)c2n1`, the AC50 result was “inactive”.

With `Cc1noc(C)c1-c1nc(N(C)C)c2ccccc2n1`, the AC50 is 39.8 nM (active).

As for `COC(=O)[C@H]1C[C@@H]1[C@H](NC(=O)Oc1ccc(F)cc1)c1ccccc1`, the AC50 is 1000 nM (active).

`O=c1sc2ccccc2n1CCCOc1ccccc1`: the AC50 is 15800 nM (active).

For `Nc1ncnc2c1nc(Br)n2[C@@H]1O[C@H]2COP(=O)(O)O[C@@H]2[C@H]1O`, the AC50 entry was “inactive”.

For the compound `O=S(=O)(c1ccccc1)N1CN2CN(C1)CN(S(=O)(=O)c1ccccc1)C2`, the activity, negative = inhibition is -14.9% [at 11.4 µM] (inactive).

For the compound `CN(C)C(=O)CSC1c2ccccc2C(=O)N1c1ccccc1` (stereo not drawn), the AC50 was 12600 nM (active).

Consider `CCOC(=O)C1CCCN(S(=O)(=O)c2ccccc2)C1` (stereo not drawn), for which the AC50 entry is “inactive”.

Regarding `Cc1cccc(-c2nsc(SCC(=O)Nc3nccs3)n2)c1`, the AC50 is 251 nM (active).

With `CC(=O)NCCNc1ncnc2ccc(-c3ccccc3C)cc12`, the AC50 was 631 nM (active).

As to `CC1(C)Cc2c(sc3nc(SCC(=O)NCc4ccccc4)n(-c4ccccc4)c(=O)c23)CS1`, the AC50 entry was “inactive”.

Take `Cn1c(O)c(C(C#N)=C2N=c3ccccc3=N2)c2ccccc21`: the AC50 was 1580 nM (active).

Regarding `CCOc1ccc(C2=[N+]([O-])C(C)(C)N(O)C2(C)C)cc1`, the AC50 entry was “inactive”.

As to `O=C(O)Cc1ccc(NC(=O)C2CCCCC2C(=O)O)cc1` (stereo not drawn), the AC50 entry is “inactive”.

For the compound `Brc1ccc(-c2csc(N3CCC(c4ccccc4)C3)n2)cc1` (stereo not drawn), the AC50 is 2510 nM (active).

For `CC(C)[C@H](N)c1nnc(SCc2ccc(Cl)cc2)o1`, the concentration at half-maximal activity (AC50) is 794 nM (active).

As for `Cc1cccc(OCCCCCn2ccnc2)c1`, the AC50 was 282 nM (active).
